Activity calls are given as the source filed them. Calls come from the whole dose curve; as a rule, active = well fitted curve in the direction sought with a large enough effect; inconclusive = small, poorly fitted or top-dose-only effect, or another doubt; inactive = no such curve, though single readings can be large; an effect the other way counts as inactive or inconclusive.
Legend:
[1] = target: Alpha-galactosidase A (Homo sapiens) (UniProt P06280); assay: Counterscreen for Glucocerebrosidase Inhibitors: qHTS Assay for Human alpha-Galactosidase at pH 4.5 (AID 992); conditions: purified enzyme, fluorogenic substrate; series mostly up to 76.9 µM
Procedure, shortened: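 Quantitative HTS: compounds tested from 0.7 nM up to 77 uM against 2 nM enzyme with 80 uM 4-MU alpha-D-galactopyranoside. The 20 min room-temperature reaction is stopped with 1M NaOH/1M glycine, pH 10.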

[2] = target: alpha-glucosidase (Oryza sativa, rice) (UniProt Q653V4); assay: Counterscreen for Glucocerebrosidase Inhibitors: qHTS Assay for Rice alpha-Glucosidase at pH 5.0 (AID 997); conditions: rice alpha-glucosidase enzyme activity; series mostly up to 76.9 µM
Procedure, shortened: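 Rice alpha-glucosidase (4 nM final) with 400 uM 4-methylumbelliferyl-alpha-D-glucopyranoside in citrate buffer pH 5.0, 20 min at room temperature, stopped at pH 10; fluorescence 365/440 nm, compounds 0.7 nM–77 uM, AC50 from Hill fits.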

Alpha-galactosidase A (Homo sapiens), sequence (P06280 whole entry, looked up): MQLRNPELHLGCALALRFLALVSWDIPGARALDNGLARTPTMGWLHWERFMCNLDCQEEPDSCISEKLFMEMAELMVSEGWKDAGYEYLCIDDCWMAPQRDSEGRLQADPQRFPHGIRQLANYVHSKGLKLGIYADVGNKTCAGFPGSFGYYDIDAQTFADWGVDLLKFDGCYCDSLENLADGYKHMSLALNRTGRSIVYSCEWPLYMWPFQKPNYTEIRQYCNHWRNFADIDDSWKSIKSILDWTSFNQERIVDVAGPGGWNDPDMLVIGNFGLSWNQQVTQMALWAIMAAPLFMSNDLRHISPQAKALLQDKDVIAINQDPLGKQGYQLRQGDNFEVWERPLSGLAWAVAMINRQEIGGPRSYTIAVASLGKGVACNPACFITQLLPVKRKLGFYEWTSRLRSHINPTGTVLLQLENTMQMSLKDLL

Compound | outcome [1] | outcome [2]
O=S(=O)(c1cccc2c(I)cccc12)N1CCCNCC1 | inactive | inactive
CN1CCc2ccccc2Cc2[nH]c3ccccc3c2CC1 | inactive | inactive
C[N+]1(C)CCC(OC(=O)C(c2ccccc2)c2ccccc2)CC1 | inactive | inactive

Source: PubChem BioAssay (NCATS)
